# Measurements reported in ChEMBL document CHEMBL3988442, “University of Dundee, Small-Polar-MMV Screening Library” (2021).
# For part of these data: Measured potencies and affinities stand elsewhere.
# Assays:
# Design in all cases: scale not given: direction of the effect not stated beside the values
# [1] = biological target: Protein translocase subunit SecA (Escherichia coli (strain K12)) (UniProt P10408); assay: Assay to Identify E. coli SecA ATPase Inhibitors; format: functional; conditions: 30 µM
# [2] = biological target: T1, Ubiquitin-activating enzyme e1, putative (Leishmania donovani (strain BPK282A1)) (UniProt E9BSI1); assay: Leishmania donovani Ubiquitin Activating Enzyme (LdE1); format: functional; conditions: 30 µM
# T1 sequence (whole entry): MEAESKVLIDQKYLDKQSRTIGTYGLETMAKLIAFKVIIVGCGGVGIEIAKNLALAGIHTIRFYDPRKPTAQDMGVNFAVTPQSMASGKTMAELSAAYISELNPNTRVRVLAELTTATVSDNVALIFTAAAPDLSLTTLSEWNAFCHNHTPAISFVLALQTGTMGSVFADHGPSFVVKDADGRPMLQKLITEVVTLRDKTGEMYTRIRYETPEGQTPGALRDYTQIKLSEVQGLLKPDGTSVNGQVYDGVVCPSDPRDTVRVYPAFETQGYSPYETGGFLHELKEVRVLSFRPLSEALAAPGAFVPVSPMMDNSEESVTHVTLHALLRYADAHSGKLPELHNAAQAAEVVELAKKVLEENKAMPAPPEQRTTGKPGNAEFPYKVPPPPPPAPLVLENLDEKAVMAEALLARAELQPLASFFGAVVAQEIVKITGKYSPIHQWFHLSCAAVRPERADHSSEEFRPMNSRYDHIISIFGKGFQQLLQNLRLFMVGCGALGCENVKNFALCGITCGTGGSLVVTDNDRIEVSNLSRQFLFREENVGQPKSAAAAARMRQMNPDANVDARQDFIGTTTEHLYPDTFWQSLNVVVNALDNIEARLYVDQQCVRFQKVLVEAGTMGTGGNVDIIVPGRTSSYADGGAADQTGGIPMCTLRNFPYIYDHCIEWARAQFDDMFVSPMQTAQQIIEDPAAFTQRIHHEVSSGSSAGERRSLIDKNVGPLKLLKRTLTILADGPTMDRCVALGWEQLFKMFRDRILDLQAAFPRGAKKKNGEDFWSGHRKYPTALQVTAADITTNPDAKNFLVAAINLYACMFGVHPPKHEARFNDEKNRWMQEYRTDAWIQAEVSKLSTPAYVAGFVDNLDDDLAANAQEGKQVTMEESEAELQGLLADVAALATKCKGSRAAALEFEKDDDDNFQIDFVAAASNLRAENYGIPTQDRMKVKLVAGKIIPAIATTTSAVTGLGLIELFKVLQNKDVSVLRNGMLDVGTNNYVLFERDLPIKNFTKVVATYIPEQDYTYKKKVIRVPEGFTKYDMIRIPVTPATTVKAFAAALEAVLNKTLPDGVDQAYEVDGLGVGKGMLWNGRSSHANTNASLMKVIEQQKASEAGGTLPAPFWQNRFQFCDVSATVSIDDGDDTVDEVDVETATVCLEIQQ
# [3] = biological target: AMP-activated protein kinase, AMPK (Homo sapiens) (UniProt P54646+O43741+P54619+Q9UGJ0+Q9Y478+Q13131+Q9UGI9); assay: AMP-dependent Kinase enzyme assay. An in vitro enzyme assay that detects ADP turnover that is directly proportional to AMPK activity. This uses naive AMPK that is activated during the assay with MK-8722; format: functional; conditions: 30 µM
# [4] = biological target: Sialic acid-binding Ig-like lectin 9 (Homo sapiens) (UniProt Q9Y336); assay: Hs-Siglec9 ALPHAscreen SOP 20170721; conditions: 10 µM
# [5] = system: Trypanosoma cruzi; assay: Trypanosoma cruzi phosphomannomutase and mannose-1-phosphate guanylyltransferase assay; format: functional; conditions: 10 µM
# [6] = biological target: T2, Arginase-2, mitochondrial (Homo sapiens) (UniProt P78540); assay: in vitro enzyme assay to detect the production of urea directly proportional to the activity of Arginase II; format: functional; conditions: 33.3 µM; also: in the data most compounds retested in dose-response had high values
# T2 sequence (whole entry): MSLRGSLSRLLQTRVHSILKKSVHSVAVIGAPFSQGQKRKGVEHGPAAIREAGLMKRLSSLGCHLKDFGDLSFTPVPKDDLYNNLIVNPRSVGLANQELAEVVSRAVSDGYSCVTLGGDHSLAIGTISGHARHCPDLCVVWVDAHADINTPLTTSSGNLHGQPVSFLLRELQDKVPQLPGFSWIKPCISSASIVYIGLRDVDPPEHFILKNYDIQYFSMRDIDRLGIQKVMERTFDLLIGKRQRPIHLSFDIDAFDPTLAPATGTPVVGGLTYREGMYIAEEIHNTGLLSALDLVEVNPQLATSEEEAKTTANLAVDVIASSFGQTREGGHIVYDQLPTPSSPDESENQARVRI
# [7] = biological target: T3, Proteasome subunit beta (Trypanosoma cruzi) (UniProt O96673); assay: Trypanosoma cruzi proteasome chymotrypsin-like activity (TcProtChymo) assay.; also: in the data most compounds retested in dose-response had high values; format: functional; conditions: 9.37 µM
# T3 sequence (whole entry): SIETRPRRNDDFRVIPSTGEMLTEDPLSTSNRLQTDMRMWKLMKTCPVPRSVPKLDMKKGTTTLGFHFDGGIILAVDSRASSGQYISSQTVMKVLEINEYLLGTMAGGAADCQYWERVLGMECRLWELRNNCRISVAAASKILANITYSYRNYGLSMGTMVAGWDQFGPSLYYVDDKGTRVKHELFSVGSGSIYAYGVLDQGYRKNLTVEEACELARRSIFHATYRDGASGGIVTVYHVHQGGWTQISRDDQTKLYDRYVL
# [8] = organism: Homo sapiens; assay: To identify inhibition of the IFN signalling (Jak-Stat) pathway via expression of an eGFP reporter gene under the control of an IFN-stimulated response element (ISRE) containing MxA promoter.; format: functional; conditions: 30 µM
# [9] = biological target: T4, Tyrosyl-tRNA synthetase, putative (Trypanosoma cruzi (strain CL Brener)) (UniProt Q4DSP6); assay: Trypanosoma cruzi tyrosyl tRNA synthetase (TcYRS) _High Tyrosine SOP; format: functional; conditions: 30 µM; also: in the data most compounds retested in dose-response had high values
# T4 sequence (whole entry): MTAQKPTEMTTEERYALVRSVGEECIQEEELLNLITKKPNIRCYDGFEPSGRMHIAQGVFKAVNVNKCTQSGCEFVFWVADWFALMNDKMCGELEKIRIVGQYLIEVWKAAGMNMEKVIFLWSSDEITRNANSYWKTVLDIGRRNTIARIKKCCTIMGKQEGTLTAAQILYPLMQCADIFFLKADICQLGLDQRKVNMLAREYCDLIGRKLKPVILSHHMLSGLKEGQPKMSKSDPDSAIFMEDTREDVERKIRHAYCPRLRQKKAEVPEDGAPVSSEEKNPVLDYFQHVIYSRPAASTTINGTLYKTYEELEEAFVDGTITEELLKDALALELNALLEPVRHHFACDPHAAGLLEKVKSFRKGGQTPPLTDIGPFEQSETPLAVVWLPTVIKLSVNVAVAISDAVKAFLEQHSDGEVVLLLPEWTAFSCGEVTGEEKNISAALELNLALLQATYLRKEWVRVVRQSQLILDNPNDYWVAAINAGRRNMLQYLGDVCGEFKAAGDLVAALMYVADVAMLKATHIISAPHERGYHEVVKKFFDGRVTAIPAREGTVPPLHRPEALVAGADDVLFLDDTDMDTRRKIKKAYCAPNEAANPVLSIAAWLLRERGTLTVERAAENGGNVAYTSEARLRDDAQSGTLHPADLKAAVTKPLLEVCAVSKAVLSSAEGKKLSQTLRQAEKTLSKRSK
# [10] = biological target: T4, Tyrosyl-tRNA synthetase, putative (Trypanosoma cruzi (strain CL Brener)); assay: Trypanosoma cruzi tyrosyl tRNA synthetase (TcYRS) SOP; format: functional; conditions: 30 µM
# [11] = biological target: Chromo domain-containing protein 1 (Saccharomyces cerevisiae (strain ATCC 204508 / S288c) (Baker's yeast)) (UniProt P32657); assay: ScCHD-1 Enzyme Inhibition Assay; format: functional; conditions: 30 µM; also: in the data most compounds retested in dose-response had high values
# Chain of Chromo domain-containing protein 1 (Saccharomyces cerevisiae (strain ATCC 204508 / S288c) (Baker's yeast)) (P32657 whole entry, the tested form may be a part): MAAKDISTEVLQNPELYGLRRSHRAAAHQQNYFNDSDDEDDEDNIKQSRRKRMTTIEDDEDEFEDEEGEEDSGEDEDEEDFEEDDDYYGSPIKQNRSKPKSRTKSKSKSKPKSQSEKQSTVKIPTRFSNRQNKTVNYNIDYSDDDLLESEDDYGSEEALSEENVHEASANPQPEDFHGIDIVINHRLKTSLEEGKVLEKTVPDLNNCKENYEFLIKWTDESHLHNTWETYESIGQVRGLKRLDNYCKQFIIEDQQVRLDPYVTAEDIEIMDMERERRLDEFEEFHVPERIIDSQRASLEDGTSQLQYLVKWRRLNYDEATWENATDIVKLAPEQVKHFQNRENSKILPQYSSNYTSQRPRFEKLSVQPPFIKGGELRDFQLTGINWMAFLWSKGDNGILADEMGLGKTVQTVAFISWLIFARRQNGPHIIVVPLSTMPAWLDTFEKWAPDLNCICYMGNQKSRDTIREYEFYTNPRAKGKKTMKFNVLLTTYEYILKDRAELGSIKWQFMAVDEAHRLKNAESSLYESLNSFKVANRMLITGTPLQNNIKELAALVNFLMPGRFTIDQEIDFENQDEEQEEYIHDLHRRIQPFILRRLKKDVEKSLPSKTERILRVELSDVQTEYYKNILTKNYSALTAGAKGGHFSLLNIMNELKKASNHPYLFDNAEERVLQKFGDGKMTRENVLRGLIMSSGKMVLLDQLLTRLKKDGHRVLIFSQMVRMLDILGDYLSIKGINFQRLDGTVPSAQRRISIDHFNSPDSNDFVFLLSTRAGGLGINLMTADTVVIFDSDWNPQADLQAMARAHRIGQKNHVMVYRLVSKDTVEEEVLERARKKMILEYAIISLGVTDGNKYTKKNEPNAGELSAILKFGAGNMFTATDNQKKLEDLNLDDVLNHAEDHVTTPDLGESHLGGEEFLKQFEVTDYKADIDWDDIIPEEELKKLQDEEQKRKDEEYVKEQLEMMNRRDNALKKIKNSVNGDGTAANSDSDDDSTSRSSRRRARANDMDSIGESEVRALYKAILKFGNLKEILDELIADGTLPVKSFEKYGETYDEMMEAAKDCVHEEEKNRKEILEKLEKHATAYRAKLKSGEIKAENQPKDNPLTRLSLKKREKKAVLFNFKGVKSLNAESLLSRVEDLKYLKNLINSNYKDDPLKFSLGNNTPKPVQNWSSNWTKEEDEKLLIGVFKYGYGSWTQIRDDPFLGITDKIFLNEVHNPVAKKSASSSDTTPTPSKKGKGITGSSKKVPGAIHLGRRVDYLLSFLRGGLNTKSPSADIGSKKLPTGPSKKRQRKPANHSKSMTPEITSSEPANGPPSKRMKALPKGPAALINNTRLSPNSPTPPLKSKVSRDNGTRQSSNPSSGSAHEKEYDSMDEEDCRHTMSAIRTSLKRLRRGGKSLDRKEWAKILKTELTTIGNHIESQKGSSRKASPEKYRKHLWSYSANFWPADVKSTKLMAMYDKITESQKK
# Chain of Protein translocase subunit SecA (Escherichia coli (strain K12)) (P10408 whole entry): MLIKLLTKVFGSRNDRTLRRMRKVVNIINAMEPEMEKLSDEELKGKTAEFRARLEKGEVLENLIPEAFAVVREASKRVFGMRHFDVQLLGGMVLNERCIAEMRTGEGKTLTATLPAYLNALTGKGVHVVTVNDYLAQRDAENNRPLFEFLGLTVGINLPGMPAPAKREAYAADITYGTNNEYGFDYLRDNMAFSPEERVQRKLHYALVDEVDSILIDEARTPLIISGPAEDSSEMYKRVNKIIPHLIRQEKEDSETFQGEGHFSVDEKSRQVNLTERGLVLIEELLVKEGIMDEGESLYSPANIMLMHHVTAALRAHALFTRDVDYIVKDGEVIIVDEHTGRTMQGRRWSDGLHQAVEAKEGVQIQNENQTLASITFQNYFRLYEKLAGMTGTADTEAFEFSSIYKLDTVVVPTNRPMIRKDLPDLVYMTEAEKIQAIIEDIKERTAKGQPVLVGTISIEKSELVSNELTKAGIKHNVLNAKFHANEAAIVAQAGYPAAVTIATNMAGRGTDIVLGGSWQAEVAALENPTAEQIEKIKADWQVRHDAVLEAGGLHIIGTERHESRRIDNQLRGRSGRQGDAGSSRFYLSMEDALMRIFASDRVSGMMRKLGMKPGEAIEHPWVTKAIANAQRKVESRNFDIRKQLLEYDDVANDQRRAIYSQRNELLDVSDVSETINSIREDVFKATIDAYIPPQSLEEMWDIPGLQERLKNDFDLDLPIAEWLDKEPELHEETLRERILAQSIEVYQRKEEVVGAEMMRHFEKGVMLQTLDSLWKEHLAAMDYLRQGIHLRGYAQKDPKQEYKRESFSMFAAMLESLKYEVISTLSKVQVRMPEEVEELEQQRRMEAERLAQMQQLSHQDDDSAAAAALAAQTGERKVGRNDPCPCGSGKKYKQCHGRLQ
# Chain of Sialic acid-binding Ig-like lectin 9 (Homo sapiens) (Q9Y336 whole entry): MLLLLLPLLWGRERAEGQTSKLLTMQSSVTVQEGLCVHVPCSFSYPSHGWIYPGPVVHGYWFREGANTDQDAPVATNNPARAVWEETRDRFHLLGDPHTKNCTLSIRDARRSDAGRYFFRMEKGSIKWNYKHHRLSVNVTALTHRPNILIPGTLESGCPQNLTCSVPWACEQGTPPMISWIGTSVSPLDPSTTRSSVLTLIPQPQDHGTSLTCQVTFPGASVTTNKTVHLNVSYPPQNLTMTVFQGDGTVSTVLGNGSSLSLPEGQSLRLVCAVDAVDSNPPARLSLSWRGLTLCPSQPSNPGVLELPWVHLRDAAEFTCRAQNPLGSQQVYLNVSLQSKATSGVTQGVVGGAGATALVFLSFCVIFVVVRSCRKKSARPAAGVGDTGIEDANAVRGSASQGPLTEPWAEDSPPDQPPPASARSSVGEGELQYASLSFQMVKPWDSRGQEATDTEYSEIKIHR
SMILES,Percent Effect [1] [%],Percent Effect [2] [%],Percent Effect [3] [%],Percent Effect [4] [%],Percent Effect [5] [%],Percent Effect [6] [%],Percent Effect [7] [%],Percent Effect [8] [%],Percent Effect [9] [%],Percent Effect [10] [%],Percent Effect [11] [%]
Cc1cc(C)n(C2CN(CC(=O)NC3CCOCC3)C2)n1,-6.74,6.33,6.98,1.96,-1.33,-1.94,9.26,10.4,8.33,15.2,-15
O=C1[C@H]2CN(Cc3nccs3)C[C@H]2CN1c1ccsc1,-6.53,0,8.27,-7.06,-2.25,0.319,12.4,-3.04,-1.08,2.56,-0.738
COc1ccccc1OCC(=O)NS(=O)(=O)c1cc(F)ccc1F,-2.96,-2.7,1.01,2.58,-5.99,0,0.345,0.0392,0.529,4.88,-1.41
Cc1cnn(CC2CN(CC(=O)Nc3sccc3C#N)CCO2)c1 (stereo unspecified),-4.12,7.89,0.0642,13,0.564,5.75,3.17,18.2,4.41,7.32,-1.67
Cc1cc(CNC(=O)C2CCCCN2C(=O)OC(C)(C)C)no1 (stereo unspecified),-4.46,2.7,-5.58,0.833,-2.83,0.744,1.29,4.89,3.23,13.6,-3.75
Cc1nc(-c2ccccc2)sc1C(=O)NCCNc1ncccn1,-4.03,-2.63,-5.12,-0.445,-7.94,4.32,3.98,8.09,6.4,11.1,5.7
